# From PubChem BioAssay
# Values without a mark were called inactive. How the calls were made is not given here.
# Biological target: Pantothenate synthetase (Mycobacterium tuberculosis (strain ATCC 25618 / H37Rv)) (UniProt P9WIL5)
# Assay: Recombinant Mtb pantothenate synthetase (PanC) inhibitors, coupled enzyme, confirmatory (AID 375);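 further: 0% = full reaction with vehicle and 100% = no enzyme background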
# Details: coupled enzyme assay; at 10 µM, active compounds read high
# Chain of Pantothenate synthetase (Mycobacterium tuberculosis (strain ATCC 25618 / H37Rv)) (P9WIL5 whole entry, looked up): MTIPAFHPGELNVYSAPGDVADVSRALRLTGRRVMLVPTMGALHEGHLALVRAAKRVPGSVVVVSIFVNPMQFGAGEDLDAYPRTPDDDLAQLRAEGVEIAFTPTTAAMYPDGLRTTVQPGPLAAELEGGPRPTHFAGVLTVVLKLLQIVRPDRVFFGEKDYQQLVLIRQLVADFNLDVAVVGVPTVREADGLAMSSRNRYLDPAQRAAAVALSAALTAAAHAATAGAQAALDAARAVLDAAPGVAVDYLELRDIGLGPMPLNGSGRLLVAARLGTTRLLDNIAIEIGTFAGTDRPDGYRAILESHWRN
row,SMILES,inhibition
1,O=C(c1cnn2c(C(F)F)cc(-c3ccccc3)nc12)N1CCN2CCCC2C1 (stereo not drawn),0%
2,N#CC1=C(SCC(=O)c2cc3ccccc3oc2=O)NC(=O)C(C#N)C12CCCC2 (stereo not drawn),0%
3,Cc1nc2cc(N3CCCCC3)c(NC(=O)c3cccnc3)cc2c(=O)n1Cc1ccccc1,1%
4,Cc1c(Cl)cccc1NC(=O)CCN1CCCCC1,0%
5,Cc1cccc2cc(CN(Cc3nnnn3C3CCCC3)C3CCCCC3)c(=O)[nH]c12,4%
6,CCSC1=NCN(CCCC(=O)O)CN1,0%
7,O=C(OCCN1C(=O)c2ccccc2C1=O)c1ccc(S(=O)(=O)N2CCCCCC2)cc1,0%
8,Cc1nn(Cc2ccc(C(=O)NC3CCCCC3)o2)c(C)c1Br,2%
9,CNCCCN1c2ccccc2CCc2ccccc21,0%
10,COc1ccccc1CC(=O)NCC1CCCO1 (stereo not drawn),0%
11,COc1ccc(-c2cn3cc(C)ccc3n2)cc1OC,8%
12,CCOC(=O)C1CCN(c2cc(C)nc3cc(-c4cccc(F)c4)nn23)CC1,3%
13,CCCCn1c(=O)[nH]c(=O)c2c1nc(-c1ccncc1)n2CCOC,1%
14,CC(=O)c1ccc(NC(=O)c2noc3c2CCCCC3)cc1,1%
15,CCOCCCNC(=O)C1CCN(S(=O)(=O)N(CC(C)C)CC(C)C)CC1,0%
16,CC(CCc1ccco1)NC(=O)Cn1ncc2c1-c1ccccc1OC2 (stereo not drawn),5%
17,CC(C)c1nnc(NC(=O)C2CCCCC2)s1,1%
18,O=C(c1ccc2ccccc2n1)N1CCN(c2ccccc2)CC1,0%
